Test results from article PMC7862700, “An all-to-all approach to the identification of sequence-specific readers for epigenetic DNA modifications on cytosine”.

Experiments:
Assay in all cases: DAPPL (digital affinity profiling via proximity ligation, sequencing); 10 mM Tris-HCl pH 7.5, 50 mM NaCl, 1 mM DTT, 4% glycerol, room temperature, 30 min; GST-TFs on glutathione beads, 16-mer random dsDNA library, 0.1% formaldehyde crosslink after washing; high values mean tight binding
Settings in all cases: protein: recombinant; tags: N-terminal GST; dsDNA, one strand shown
[1] = target: T1, ERG (Homo sapiens, UniProt P11308 1-479)
T1 sequence: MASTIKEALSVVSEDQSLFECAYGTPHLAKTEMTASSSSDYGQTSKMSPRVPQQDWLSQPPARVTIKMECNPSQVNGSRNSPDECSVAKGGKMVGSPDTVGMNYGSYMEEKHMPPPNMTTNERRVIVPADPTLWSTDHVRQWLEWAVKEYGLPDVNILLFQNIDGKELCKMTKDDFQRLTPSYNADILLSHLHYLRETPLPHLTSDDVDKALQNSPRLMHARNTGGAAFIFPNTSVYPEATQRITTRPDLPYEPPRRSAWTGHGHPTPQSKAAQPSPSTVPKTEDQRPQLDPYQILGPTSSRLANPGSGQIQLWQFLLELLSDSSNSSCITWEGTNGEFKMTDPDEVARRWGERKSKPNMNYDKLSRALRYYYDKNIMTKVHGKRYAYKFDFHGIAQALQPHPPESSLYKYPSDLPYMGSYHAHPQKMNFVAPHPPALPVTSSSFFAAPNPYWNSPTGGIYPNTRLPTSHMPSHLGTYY
How it was run: (§1)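 A tag-only sample was pooled with DNA-barcoded human transcription factors that had been expressed in yeast as GST fusions and captured on glutathione beads. The pools were incubated for 30 min at room temperature with 200 nmole of a random double-stranded 16-mer DNA library in Tris/NaCl/DTT/glycerol buffer, then washed, crosslinked with 0.1% formaldehyde, proximity-ligated (BsaI/T4 ligase, 1 h, 37 °C), PCR-amplified and sequenced on an Illumina NextSeq500. Binding signal is each hexamer's read frequency for a factor divided by its frequency for the tag-only sample.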

[2] = target: ELF1 (Homo sapiens, UniProt P32519 1-619)
How it was run: as §1

[3] = target: T2, EHF (Homo sapiens, UniProt Q9NZC4 1-300)
T2 sequence: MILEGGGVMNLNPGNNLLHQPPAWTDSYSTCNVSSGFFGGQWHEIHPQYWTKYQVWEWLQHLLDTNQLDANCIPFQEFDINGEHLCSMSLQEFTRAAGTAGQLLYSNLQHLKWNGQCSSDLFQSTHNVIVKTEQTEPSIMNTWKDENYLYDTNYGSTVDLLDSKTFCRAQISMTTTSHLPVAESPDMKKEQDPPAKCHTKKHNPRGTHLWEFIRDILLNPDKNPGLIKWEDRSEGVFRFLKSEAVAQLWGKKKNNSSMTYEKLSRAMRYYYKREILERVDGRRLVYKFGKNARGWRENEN
How it was run: as §1

[4] = target: SPIB (Homo sapiens, UniProt Q01892 1-262)
How it was run: as §1

[5] = target: T3, FEV (Homo sapiens, UniProt Q99581 1-238)
T3 sequence: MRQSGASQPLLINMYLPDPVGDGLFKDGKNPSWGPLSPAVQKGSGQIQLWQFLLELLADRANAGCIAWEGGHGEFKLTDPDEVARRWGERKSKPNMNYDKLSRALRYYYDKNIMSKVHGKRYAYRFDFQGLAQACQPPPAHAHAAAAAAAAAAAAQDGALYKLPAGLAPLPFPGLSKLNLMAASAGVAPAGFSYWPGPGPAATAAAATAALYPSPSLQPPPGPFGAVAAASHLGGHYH
How it was run: as §1

[6] = target: ETV5 (Homo sapiens, UniProt P41161 1-510)
How it was run: as §1

[7] = target: T4, ELK4 (Homo sapiens, UniProt P28324-2 1-405)
T4 sequence: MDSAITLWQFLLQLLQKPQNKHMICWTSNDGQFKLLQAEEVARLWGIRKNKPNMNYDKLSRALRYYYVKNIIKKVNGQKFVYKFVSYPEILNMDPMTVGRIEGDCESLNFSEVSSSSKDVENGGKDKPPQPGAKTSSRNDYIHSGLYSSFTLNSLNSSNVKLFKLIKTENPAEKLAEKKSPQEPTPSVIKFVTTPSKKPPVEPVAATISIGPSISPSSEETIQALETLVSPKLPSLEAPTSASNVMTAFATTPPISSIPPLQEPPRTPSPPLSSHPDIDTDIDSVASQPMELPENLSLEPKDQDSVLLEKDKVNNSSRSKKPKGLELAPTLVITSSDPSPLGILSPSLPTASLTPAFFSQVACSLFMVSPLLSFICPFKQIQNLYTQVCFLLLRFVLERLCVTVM
How it was run: as §1

[8] = target: T5, ETV2 (Homo sapiens, UniProt O00321 1-342)
T5 sequence: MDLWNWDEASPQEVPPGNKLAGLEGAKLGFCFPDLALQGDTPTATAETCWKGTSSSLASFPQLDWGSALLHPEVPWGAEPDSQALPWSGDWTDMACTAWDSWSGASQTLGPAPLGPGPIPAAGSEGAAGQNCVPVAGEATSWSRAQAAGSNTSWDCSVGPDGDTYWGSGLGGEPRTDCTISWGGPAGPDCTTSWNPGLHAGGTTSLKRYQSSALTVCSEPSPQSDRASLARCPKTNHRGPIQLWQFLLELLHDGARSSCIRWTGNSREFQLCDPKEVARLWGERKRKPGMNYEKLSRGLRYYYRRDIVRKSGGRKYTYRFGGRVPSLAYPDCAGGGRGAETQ
How it was run: as §1

[9] = target: T6, ELF3 (Homo sapiens, UniProt P78545 1-371)
T6 sequence: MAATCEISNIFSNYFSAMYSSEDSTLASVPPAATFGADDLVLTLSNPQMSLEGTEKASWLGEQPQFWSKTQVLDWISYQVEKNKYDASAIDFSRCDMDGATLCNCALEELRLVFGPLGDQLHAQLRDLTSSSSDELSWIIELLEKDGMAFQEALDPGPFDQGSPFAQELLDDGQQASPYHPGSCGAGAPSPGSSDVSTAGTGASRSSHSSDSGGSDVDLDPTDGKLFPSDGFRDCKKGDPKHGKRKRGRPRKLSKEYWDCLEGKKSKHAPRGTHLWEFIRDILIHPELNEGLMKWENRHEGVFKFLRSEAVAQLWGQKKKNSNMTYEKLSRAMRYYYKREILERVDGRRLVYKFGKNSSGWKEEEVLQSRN
How it was run: as §1

[10] = target: T7, ERF (Homo sapiens, UniProt P50548 1-548)
T7 sequence: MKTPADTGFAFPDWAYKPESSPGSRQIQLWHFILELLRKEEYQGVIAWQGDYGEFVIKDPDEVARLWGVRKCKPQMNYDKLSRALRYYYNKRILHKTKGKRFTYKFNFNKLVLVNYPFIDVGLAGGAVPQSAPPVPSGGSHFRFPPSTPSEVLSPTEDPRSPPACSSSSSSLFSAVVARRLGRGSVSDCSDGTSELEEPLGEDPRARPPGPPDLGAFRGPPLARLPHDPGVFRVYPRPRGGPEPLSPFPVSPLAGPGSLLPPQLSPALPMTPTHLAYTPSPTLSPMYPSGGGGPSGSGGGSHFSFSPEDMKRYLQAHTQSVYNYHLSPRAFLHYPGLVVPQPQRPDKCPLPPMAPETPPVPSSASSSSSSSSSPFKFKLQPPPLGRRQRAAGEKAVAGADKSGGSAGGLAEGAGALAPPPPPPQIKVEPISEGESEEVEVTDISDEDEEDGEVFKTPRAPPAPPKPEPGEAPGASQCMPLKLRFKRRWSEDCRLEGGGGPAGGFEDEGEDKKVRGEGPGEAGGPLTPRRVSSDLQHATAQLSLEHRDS
How it was run: as §1

[11] = target: T8, ETV3L (Homo sapiens, UniProt Q6ZN32 1-361)
T8 sequence: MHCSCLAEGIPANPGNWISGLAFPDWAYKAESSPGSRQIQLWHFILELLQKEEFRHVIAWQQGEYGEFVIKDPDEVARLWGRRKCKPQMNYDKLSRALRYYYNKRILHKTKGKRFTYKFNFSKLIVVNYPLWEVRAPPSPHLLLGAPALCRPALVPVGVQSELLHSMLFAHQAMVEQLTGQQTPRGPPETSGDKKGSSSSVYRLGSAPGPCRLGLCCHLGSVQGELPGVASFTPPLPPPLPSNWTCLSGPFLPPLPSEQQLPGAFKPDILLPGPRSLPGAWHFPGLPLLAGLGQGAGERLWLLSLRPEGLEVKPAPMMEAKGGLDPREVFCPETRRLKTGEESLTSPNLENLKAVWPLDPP
How it was run: as §1

[12] = target: T9, ETS2 (Homo sapiens, UniProt P15036 1-469)
T9 sequence: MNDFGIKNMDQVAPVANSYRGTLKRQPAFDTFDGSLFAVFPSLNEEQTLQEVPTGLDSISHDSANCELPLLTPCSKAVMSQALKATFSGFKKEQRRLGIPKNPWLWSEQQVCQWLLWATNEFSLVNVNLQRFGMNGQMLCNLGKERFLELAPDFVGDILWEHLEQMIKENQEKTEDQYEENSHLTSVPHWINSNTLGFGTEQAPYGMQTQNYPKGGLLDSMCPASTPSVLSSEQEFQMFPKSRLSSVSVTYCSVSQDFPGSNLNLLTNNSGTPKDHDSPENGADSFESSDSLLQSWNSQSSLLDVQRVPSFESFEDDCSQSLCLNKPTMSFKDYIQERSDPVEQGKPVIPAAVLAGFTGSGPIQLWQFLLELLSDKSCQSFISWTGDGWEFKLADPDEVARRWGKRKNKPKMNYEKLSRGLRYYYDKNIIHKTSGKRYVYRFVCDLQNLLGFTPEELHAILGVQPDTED
How it was run: as §1

[13] = target: T10, SPDEF (Homo sapiens, UniProt O95238 1-335)
T10 sequence: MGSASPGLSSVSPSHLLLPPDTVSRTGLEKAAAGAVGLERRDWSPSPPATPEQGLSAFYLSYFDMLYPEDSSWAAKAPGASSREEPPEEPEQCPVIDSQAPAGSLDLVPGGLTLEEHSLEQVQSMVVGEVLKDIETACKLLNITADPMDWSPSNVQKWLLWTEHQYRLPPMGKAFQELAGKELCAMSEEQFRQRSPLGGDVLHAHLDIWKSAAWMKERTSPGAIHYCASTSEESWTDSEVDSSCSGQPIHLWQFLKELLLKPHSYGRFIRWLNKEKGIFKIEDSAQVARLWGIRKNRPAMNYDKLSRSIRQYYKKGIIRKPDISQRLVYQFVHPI
How it was run: as §1

[14] = target: T11, ETV7 (Homo sapiens, UniProt Q9Y603 1-341)
T11 sequence: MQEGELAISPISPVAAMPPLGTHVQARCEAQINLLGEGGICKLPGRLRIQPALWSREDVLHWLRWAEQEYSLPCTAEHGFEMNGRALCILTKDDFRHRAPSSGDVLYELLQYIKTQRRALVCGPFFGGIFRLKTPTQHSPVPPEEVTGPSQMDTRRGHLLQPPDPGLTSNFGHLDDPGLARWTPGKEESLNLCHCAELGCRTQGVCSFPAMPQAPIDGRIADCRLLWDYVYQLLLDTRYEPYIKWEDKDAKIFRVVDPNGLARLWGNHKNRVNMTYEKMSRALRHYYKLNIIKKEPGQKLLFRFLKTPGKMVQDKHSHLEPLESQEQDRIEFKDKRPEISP
How it was run: as §1

[15] = target: T12, ETV3 (Homo sapiens, UniProt P41162-2 1-143)
T12 sequence: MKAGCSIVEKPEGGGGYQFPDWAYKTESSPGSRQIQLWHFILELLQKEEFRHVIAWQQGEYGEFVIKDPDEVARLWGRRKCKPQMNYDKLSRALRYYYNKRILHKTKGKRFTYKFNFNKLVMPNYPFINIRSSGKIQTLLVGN
How it was run: as §1

[16] = target: ETV6 (Homo sapiens, UniProt P41212 1-452)
How it was run: as §1

Sequence of ETV5 (P41161 whole entry): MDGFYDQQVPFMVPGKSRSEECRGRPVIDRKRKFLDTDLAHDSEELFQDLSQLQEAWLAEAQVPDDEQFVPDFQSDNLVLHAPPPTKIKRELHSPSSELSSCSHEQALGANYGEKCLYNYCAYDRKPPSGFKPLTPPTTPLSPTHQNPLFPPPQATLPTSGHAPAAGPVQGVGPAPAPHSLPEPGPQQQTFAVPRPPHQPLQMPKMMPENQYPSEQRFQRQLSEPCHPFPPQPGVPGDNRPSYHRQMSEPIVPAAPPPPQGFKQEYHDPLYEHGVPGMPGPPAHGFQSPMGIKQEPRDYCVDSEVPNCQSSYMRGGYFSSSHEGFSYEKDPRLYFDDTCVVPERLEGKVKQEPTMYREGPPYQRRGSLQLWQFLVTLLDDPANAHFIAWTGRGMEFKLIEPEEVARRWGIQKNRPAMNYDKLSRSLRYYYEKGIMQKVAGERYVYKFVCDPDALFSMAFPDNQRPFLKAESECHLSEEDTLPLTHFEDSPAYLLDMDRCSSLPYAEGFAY
Sequence of SPIB (Q01892 whole entry): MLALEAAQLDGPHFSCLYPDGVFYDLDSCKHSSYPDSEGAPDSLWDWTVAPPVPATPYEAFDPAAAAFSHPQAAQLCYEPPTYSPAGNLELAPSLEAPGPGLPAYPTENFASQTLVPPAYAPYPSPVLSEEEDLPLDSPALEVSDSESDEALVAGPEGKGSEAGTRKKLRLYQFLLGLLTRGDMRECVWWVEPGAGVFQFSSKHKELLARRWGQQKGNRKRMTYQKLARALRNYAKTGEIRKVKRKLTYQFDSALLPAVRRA
Sequence of ETV6 (P41212 whole entry): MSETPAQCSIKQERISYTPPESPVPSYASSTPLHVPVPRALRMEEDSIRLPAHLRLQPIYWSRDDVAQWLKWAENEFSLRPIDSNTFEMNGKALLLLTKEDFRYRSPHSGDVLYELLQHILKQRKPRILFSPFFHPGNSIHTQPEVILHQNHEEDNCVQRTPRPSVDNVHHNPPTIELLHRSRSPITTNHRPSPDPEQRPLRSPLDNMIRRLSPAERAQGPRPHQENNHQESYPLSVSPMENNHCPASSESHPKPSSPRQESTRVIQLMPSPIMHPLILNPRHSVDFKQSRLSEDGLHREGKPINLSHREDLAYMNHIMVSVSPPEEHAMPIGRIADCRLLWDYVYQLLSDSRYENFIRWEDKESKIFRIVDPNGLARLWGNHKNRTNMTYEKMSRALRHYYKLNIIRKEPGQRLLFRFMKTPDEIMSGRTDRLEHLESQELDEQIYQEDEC
Sequence of ELF1 (P32519 whole entry): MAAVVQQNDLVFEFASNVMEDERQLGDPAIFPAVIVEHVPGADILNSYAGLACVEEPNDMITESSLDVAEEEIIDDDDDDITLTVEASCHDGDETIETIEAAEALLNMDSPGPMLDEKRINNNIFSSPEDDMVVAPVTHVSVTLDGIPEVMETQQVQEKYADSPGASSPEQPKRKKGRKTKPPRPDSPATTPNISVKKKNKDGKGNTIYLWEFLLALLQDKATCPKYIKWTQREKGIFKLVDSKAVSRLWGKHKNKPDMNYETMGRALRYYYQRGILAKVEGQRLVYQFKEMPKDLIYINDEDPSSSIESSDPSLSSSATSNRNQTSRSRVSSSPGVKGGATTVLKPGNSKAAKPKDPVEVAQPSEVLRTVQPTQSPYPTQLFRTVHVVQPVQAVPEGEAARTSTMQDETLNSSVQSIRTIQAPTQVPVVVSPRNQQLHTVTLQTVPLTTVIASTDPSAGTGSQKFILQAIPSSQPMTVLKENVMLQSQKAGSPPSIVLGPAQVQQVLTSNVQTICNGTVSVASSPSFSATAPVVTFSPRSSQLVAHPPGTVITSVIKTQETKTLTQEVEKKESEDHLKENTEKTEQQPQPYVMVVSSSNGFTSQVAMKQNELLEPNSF

Sequence: TGGCTG
- binding signal [1]: 1.04 fold enrichment (6-mer frequency, TF over GST control)
- binding signal [2]: 1.06 fold enrichment (6-mer frequency, TF over GST control)
- binding signal [3]: 1.23 fold enrichment (6-mer frequency, TF over GST control)
- binding signal [4]: 1.01 fold enrichment (6-mer frequency, TF over GST control)
- binding signal [5]: 1.04 fold enrichment (6-mer frequency, TF over GST control)
- binding signal [6]: 1.08 fold enrichment (6-mer frequency, TF over GST control)
- binding signal [7]: 1.24 fold enrichment (6-mer frequency, TF over GST control)
- binding signal [8]: 1.26 fold enrichment (6-mer frequency, TF over GST control)
- binding signal [9]: 1 fold enrichment (6-mer frequency, TF over GST control)
- binding signal [10]: 1.17 fold enrichment (6-mer frequency, TF over GST control)
- binding signal [11]: 1.09 fold enrichment (6-mer frequency, TF over GST control)
- binding signal [12]: 1.05 fold enrichment (6-mer frequency, TF over GST control)
- binding signal [13]: 1.01 fold enrichment (6-mer frequency, TF over GST control)
- binding signal [14]: 1.07 fold enrichment (6-mer frequency, TF over GST control)
- binding signal [15]: 1 fold enrichment (6-mer frequency, TF over GST control)
- binding signal [16]: 1.02 fold enrichment (6-mer frequency, TF over GST control)
